Source: PubChem (Center for Chemical Genomics, University of Michigan)
CDC25B CDK2 inh: human CDC25B-CDK2/CyclinA binding inhibition; z-score (test concentration not listed); HTRF CDC25B-CDK2/CyclinA binding, anti-His/anti-Flag; stronger effect = higher value; 94,000 tested, 0.72% active; P30305+P24941; in the data active = z-score above about 3.2
TAR Tat displ: HIV-1 TAR-Tat binding disruption; AID 1259389; z-score (concentration not given with the values); HIV-1 TAR RNA, Tat peptide displacement FRET; stronger effect = higher value; 100,000 tested, 0.6% active; active = z-score of 3 or more in at least 2 runs
Numbers stand for hits; n = inactive; x = no result given. The list is not random: actives were taken first. Their share in the collection is about 0.93%.

SMILES | CDC25B CDK2 inh | TAR Tat displ
CNC(=O)CCc1nc2sc3c(c2c(=O)[nH]1)CCCCC3 | x | n
CC1CCCCN1c1c(-c2ccc(Cl)cc2)c(=O)c1=O (stereo not given) | x | n
CN1C(C(=O)Nc2sc3c(c2C(N)=O)CCCC3)=CC(c2ccco2)=NS1(=O)=O | n | n
COc1ccc2c(c1)CC(NC(=O)Nc1cccc(SC)c1)CO2 (stereo not given) | x | n
O=C(Nc1ccc(F)cc1)c1cnc2sc(N3CCOCC3)nn2c1=O | x | n
Cc1cc(Nc2ccc(N(C)C)cc2)c2cccc(C)c2n1 | n | 22
Cc1ccc(Nc2cc(C)nc3nc(-c4ccccc4)nn23)c(C)c1 | n | n
Cc1nnc(SCC(=O)Nc2ccc(C(C)C)cc2)c2cc3occc3n12 | x | n
O=C1Nc2ccc(S(=O)(=O)NCc3ccccc3)cc2C1=O | x | 6.2
COc1ccc(Br)cc1C1CC(=O)N2CN(C)CSC2=C1C#N (stereo not given) | n | n
CC(C)CNc1nc(NC(C)(C)C)nc(Oc2ccc(=O)n(C)n2)n1 | n | n
O=C(/C=C/c1ccco1)Nc1ccc(C(=O)O)cc1NC(=O)/C=C/c1ccco1 | 17 | x
COc1ccc(N2CCCS2(=O)=O)cc1NS(=O)(=O)c1cccs1 | x | n
O=c1[nH]c(SCc2c(F)cccc2Cl)nc2c1CCC2 | n | 8.61
C=CCSc1nnc(NC(=O)c2cc(=O)c3cc(Cl)ccc3o2)s1 | n | n
COc1ccc(N2CSC3=C(C#N)C(c4cccs4)CC(=O)N3C2)cc1 (stereo not given) | n | n
CCN(Cc1ccccc1)C(CNS(=O)(=O)c1ccccc1)c1ccccc1 (stereo not given) | n | n
COCCNc1cc(N2CCCC2)c2noc3c2c1C(=O)c1ccccc1-3 | n | n
CC(C)n1c(C2CC(=O)N(Cc3ccccc3)C2)nc2ccccc21 (stereo not given) | n | n
Cc1ccc2oc(C(=O)Nc3sc4c(c3C(=O)NCc3ccco3)CCC4)cc(=O)c2c1 | n | n
COc1ccccc1-n1cnc2cc(NCc3ccco3)ccc21 | n | n
Cc1ccc2oc(=O)c3cnn(CC(=O)N(Cc4ccccc4)C(C)C)c3c2c1 | n | n
CCSc1ncc2c(=O)n(CC(=O)N3CCc4ccccc43)cnc2n1 | x | 9.7
CCOc1cc(C2Nc3cccc4cccc(c34)N2)ccc1O | n | 8
CCNc1nc2[nH]c(=O)cc(O)c2s1 | 11 | n
SMILES | CDC25B CDK2 inh | TAR Tat displ
CC(C)(C)C1CCc2c(sc3nc(CCC(=O)NCc4ccccn4)[nH]c(=O)c23)C1 (stereo not given) | x | n
COc1cc(OC)c(C2Nc3cccc4cccc(c34)N2)c(OC)c1 | n | n
CCn1cc(CCC(=O)NCCC2=CCCCC2)c2ccccc21 | x | n
Cc1cc2nc(COC(=O)COc3ccccc3F)cc(=O)n2o1 | x | n
CCn1c(C(=O)N2CCC(C(=O)NC(C)CCc3ccccc3)CC2)cc2sccc21 (stereo not given) | n | x
O=C1C(Nc2ccc(F)cc2)=C(N2CCCCC2)C(=O)c2ccccc21 | 8 | x
O=C(NCCCO)Nc1ccc2snnc2c1 | 6.54 | n
COc1ccc(-c2nc(-c3cccs3)c(-c3cccs3)[nH]2)cc1O | 18.3 | n
O=C(O)c1ccc2c(c1)[C@@H]1C=CC[C@@H]1[C@H](c1ccccc1Br)N2 | n | n
CN(C(=O)c1nn(C)c2c1COc1ccccc1-2)c1cccc(Cl)c1 | n | n
O=C(NCC1CCCO1)c1cccc(N2C(=O)CCS2(=O)=O)c1 (stereo not given) | n | n
CCc1ccccc1Nc1nc(-c2sc(N)nc2C)cs1 | n | n
CN(C)S(=O)(=O)N(CC(=O)N1CCc2ccccc2C1)c1ccccc1 | n | 11
COc1ccc(N(C(=O)C(C)C)S(=O)(=O)c2ccc3c(c2)oc(=O)n3C)cc1 | n | n
CCSc1ncc2c(=O)n(CC(=O)NC3CCCC3)cnc2n1 | x | n
CCc1nn(CC(=O)NC2CCCCCC2)c(=O)c2cc3sccc3n12 | n | x
CN(C)CCCNc1cc(N2CCN(c3ccccn3)CC2)c2noc3c2c1C(=O)c1ccccc1-3 | n | 7.2
Cc1ccc(CNc2ccc3c(c2)nc(C)n3C)cc1 | n | n
CCOC(=O)c1ccc(N2CSC3=C(C#N)C(c4cccs4)CC(=O)N3C2)cc1 (stereo not given) | 7.09 | n
Cc1ccc2c(c1)NC(c1cc3c(CO)cnc(C)c3oc1=O)=NS2(=O)=O | n | n
COc1cc2nc(Nc3ccc(F)cc3)nc(N)c2cc1OC | 12.8 | n
Cc1nc(NC2=NCN(Cc3ccco3)CN2)nc2ccccc12 | n | n
O=C(O)C1Cc2c([nH]c3ccccc23)C(c2ccccc2)N1 (stereo not given) | n | x
O=C(O)C1C2CC=CC2c2cc(Br)cc3c2N1CC1CC=CC31 (stereo not given) | 4.91 | 20.1
CN(C)CCCNc1cc(N2CCCC2)c2noc3c2c1C(=O)c1ccccc1-3 | n | 8.8
SMILES | CDC25B CDK2 inh | TAR Tat displ
COc1cccc(Nc2nc(N3CCN(c4ccc(F)cc4)CC3)nc3c2cnn3C)c1 | x | n
CCOC(=O)N1CCN(C(=O)CSc2cc(=O)n(C)c3cc(Cl)ccc23)CC1 | n | n
CSc1ccc(/C=C/c2nc(=O)c3ccccc3o2)cc1 | n | n
Cc1ccc2c(CC(=O)O)cc(=O)oc2c1 | n | x
NCC(O)c1ccc(O)c(O)c1 (stereo not given) | 5.4 | x
Cc1ccc(Cn2c(/C=C/c3ccco3)nc3ccccc32)cc1 | 3.56 | n
CCOC(=O)c1ccc(NC(=S)NC(NC(=O)c2ccccc2Br)C(Cl)(Cl)Cl)cc1 (stereo not given) | n | x
CCOC(=O)c1cc(CO)cc(C(=O)OCC)c1 | n | x
O=C(C1CCCN(S(=O)(=O)N2CCCCC2)C1)N1CCN(c2ccccc2)CC1 (stereo not given) | x | 14.7
COc1ccc(CNc2cc(-c3ccccc3)nc3nncn23)cc1 | n | n
O=C(NCCC1=CCCCC1)c1csc2c1CCCCC2 | n | n
COC(=O)c1ccc(CSc2nc3c(cnn3-c3ccc(Cl)cc3)c(=O)[nH]2)cc1 | x | n
OCCOCCNc1ncnc2c1cnn2-c1ccc(F)cc1 | x | n
CC(c1ccccc1)n1cnc2scc(-c3ccccc3)c2c1=O (stereo not given) | n | n
COCCn1c(C)cc(C(=O)C(=O)Nc2nnc(-c3cccs3)s2)c1C | n | n
CC(C)(C)C1CCc2c(sc3nc(CCC(=O)N4CCC(C(N)=O)CC4)[nH]c(=O)c23)C1 (stereo not given) | x | n
COCCNC(=O)Nc1cc2ccc(OC)cc2n1C | n | n
O=C1COc2cc(-c3c(N4CCCC4)c(=O)c3=O)ccc2N1 | x | 11
O=C(O)c1ccc2c(c1)C1C=CCC1C(c1ccc(Cl)cc1)N2 (stereo not given) | n | 18.5
Cc1cccc2c3c(ccc12)C1=C(C(=O)C3=O)[C@@H](C)CO1 | x | 16.8
